Test results published in PubChem BioAssay (NCI).
About 83,000 compounds went through this panel and 20% of them were active in at least one assay; those are over-represented in the sample as a whole.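 Percent growth is the endpoint: 0 to 100 indicates growth inhibition (40 means 60% inhibition), 0 means no net growth, and negative values indicate cell death.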 A number with no mark means an inactive call. Calls of active or inactive are those of the source. How the source made its calls: active means growth percent below 10; inactive means the rest.

Columns and labels:
Experiment in all cases: NCI-60 one-dose screen, 48 h (100 = growth as untreated, 0 = no growth, -100 = all killed)
Settings in all cases: 10 µM unless noted
[1] = system: DU-145 prostate
[2] = system: K-562 leukemia
[3] = system: MALME-3M melanoma
[4] = system: MDA-MB-231 breast
[5] = system: RXF 393 renal
[6] = system: SF-268 CNS
[7] = system: SF-295 CNS
[8] = system: SF-539 CNS
[9] = system: M14 melanoma
[10] = system: HT29 colon
[11] = system: SNB-75 CNS
[12] = system: U251 CNS
[13] = system: PC-3 prostate
[14] = system: SK-MEL-5 melanoma
[15] = system: UACC-62 melanoma
[16] = system: LOX IMVI melanoma
[17] = system: SK-MEL-28 melanoma
[18] = system: HCT-15 colon
[19] = system: UACC-257 melanoma
[20] = system: SNB-19 CNS

Row | Compound | growth [1] | growth [2] | growth [3] | growth [4] | growth [5] | growth [6] | growth [7] | growth [8] | growth [9] | growth [10] | growth [11] | growth [12] | growth [13] | growth [14] | growth [15] | growth [16] | growth [17] | growth [18] | growth [19] | growth [20]
1 | CCCCCCCCCCCCCC1=NCCN1CCO | 116% | 5.11% (active) | 104% | 51.3% | 59.5% | 152% | 136% | -70% (active) | 2.59% (active) | 10.1% | 150% | 50.8% | 31.6% | 81.8% | 93.5% | -52.8% (active) | 115% | – | – | –
2 | CC1CN(Cc2ccco2)C(=S)N(c2ccccc2)C1=O (configuration not stated) | 110% | 62.7% | 97.8% | 106% | 111% | 105% | 92.3% | 90.8% | 99.6% | 93.4% | 62.2% | 93.4% | 86.5% | 100% | 93.2% | 94.1% | 102% | 98.2% | – | –
3 | O=C(Cc1ccccc1)c1ccc(Cl)cc1 | 119% | 123% | 105% | 103% | 121% | 111% | 103% | 107% | – | 115% | 95.9% | 99.5% | 116% | – | 93.2% | 102% | 114% | 97.1% | – | –
4 | Cc1ccc(SCN2CCN(c3cccc(Cl)c3)CC2)cc1 | 116% | 118% | 87.3% | 84.3% | 108% | 100% | 97.3% | 96.2% | 96.9% | 110% | 85.4% | 89.1% | 101% | 93.7% | 89% | 81.6% | 120% | 93.1% | – | –
5 | O=C(O)c1cccc2c1-c1ccccc1C2=O | 114% | 119% | 85.8% | 96% | 90.4% | 105% | 96.6% | 97.9% | 94.5% | 103% | 86.8% | 95.7% | 94% | 102% | 90.1% | 97.5% | 109% | 95.7% | – | –
6 | COc1ccc(/C=N\NC(=O)CN2CCN(c3cc4c(cc3F)c(=O)c(C(=O)N/N=C/c3ccc(OC)cc3)cn4C3CC3)CC2)cc1 | 91.6% | 71.7% | 85.2% | 85.7% | 83.3% | 76.7% | 91.3% | 83% | – | 90.2% | – | 95% | 71.9% | 72.2% | 83.3% | 90.1% | 93.9% | 76.6% | 91.6% | 86.2%
7 | CN1CCN(Cc2ccc(NC(=O)c3cncc(C#Cc4c(N)ncc5ccc(C#N)cc45)c3)cc2C(F)(F)F)CC1 | -60.2% (active) | -39.3% (active) | -81.9% (active) | -82% (active) | -76.6% (active) | -43.3% (active) | 85.9% | 39.7% | – | -75.7% (active) | – | -69.4% (active) | -52.1% (active) | – | -68.5% (active) | -79.8% (active) | -78.7% (active) | -81.8% (active) | 68.7% | -79.1% (active)
8 | CCOC(=O)C(C#N)C1CCCCC1 (configuration not stated) | 104% | 79.3% | 95.6% | 81.3% | 99.3% | 91% | 93.5% | 122% | 101% | 108% | 97.9% | 93.8% | 80.7% | 103% | 75.6% | 92.4% | 108% | 95.9% | – | –
9 | Clc1ccc(-c2nnc(COc3ccccc3Cl)o2)cc1 | 95.6% | 74.7% | 72.4% | 67.4% | 46.9% | 75.5% | 89.8% | – | 76.4% | 71% | 2.45% (active) | 60.3% | 89.1% | 91.4% | 79.7% | 81.5% | 85.1% | 81% | 80.6% | 86.7%
10 | CCCCCn1cnc2c(=S)nc[nH]c21 | 124% | 97.9% | 111% | 131% | 160% | 124% | 119% | 91% | – | 114% | 90.2% | 110% | 98% | 93.5% | 109% | 107% | 106% | 107% | 131% | –
11 | CCCCCCCCCCCCNC(=O)[C@H]1CSC(c2ccc(OC)c(F)c2)N1 (some centres not stated) | -87.6% (active) | -52.7% (active) | -92.3% (active) | -88.3% (active) | -96.1% (active) | -69.2% (active) | -88.4% (active) | -94.3% (active) | – | -83.1% (active) | – | -93.4% (active) | -93.8% (active) | -98.1% (active) | -95% (active) | -89.6% (active) | -92.6% (active) | -82.3% (active) | -94.1% (active) | -92.6% (active)
12 | CN(C)c1ccc(/C=C\C2=[N+](C)c3ccccc3C2(C)C)cc1 | 16.3% | 90.8% | 20.8% | 23% | 37.3% | 6% (active) | -23.9% (active) | 22.1% | 18% | 10.5% | 31.3% | 11% | -4.73% (active) | – | 15.9% | 16.1% | 37.5% | 63.2% | – | –
13 | CCN(CC)c1ccc(/C=C/C2=[N+](C)c3ccccc3C2(C)C)cc1 | 14.3% | 28.3% | 19% | 7.79% (active) | 33.7% | 17% | -19% (active) | 14.7% | 22.4% | 10.7% | 26.4% | 13.8% | 5.82% (active) | -71.3% (active) | 16% | 13.3% | 42.9% | 41.1% | – | –
14 | COc1cccc(/C=C\C(=O)c2ccccc2)c1 | 53.8% | 31% | 83.4% | 88.5% | 50.2% | 60.4% | 77.5% | 87.7% | 85.1% | 73.4% | 78.9% | 35.1% | 63.5% | 90.8% | 70.7% | 30.3% | 103% | 66.3% | – | –
15 | COC(=O)[C@@H]1CC[C@]2(C)[C@H](CC[C@@H]3O[C@@]32C)[C@@]1(C)CC(=O)c1ccoc1 | 112% | 100% | 97.7% | 88.3% | 111% | 103% | 104% | – | 108% | 93.2% | 114% | 91.8% | 86% | 97.4% | 89.5% | 98.6% | 104% | 103% | 88.4% | 91.1%
16 | COC(=S)SCN(CSC(=S)OC)c1ccc(Cl)cc1 | 110% | 90.1% | 75.1% | 66.1% | 95.3% | 94.2% | 84.8% | 84.8% | 77% | 102% | 58.9% | 90.9% | 99.3% | 83.6% | 58% | 73.4% | 102% | 86.3% | – | –
17 | Cn1c(=O)c2c(ncn2CC[N+](C)(C)C)n(C)c1=O | 104% | 92.1% | 105% | 104% | 111% | 98.6% | 103% | – | 103% | 93.8% | 90.9% | 101% | 94.5% | 102% | 86.9% | 99.6% | 106% | 112% | 94.4% | 101%
18 | COc1ccc(-c2nn(-c3ccccc3)cc2/C=C/C(=O)OCc2cn(-c3ccc(F)c(Cl)c3)nn2)cc1 | 97.2% | 69.7% | 59% | 56.9% | 68.4% | 77.4% | 97.3% | 98.7% | – | 103% | – | 101% | 60.5% | 83.3% | 80% | 78.9% | 115% | 88.5% | 92.9% | 85%
